# Results published in the supplement of paper PMC9694430.
# “And” between values parts separate entries of the source, which are not always exact repeats. Equal values may be shown once. Where a name gives a salt, the structure may show the parent alone.
# System: LOC_OS02G14120-cb001
# Assay: thermal shift delta Tm vs DMSO control; higher = stronger stabilization (binding)
# Conditions: 12.5 µM; protein concentration 2 µM
# Procedure, shortened: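 Thermal shift values come from differential scanning fluorimetry on purified rice kinase domains made in E. coli, with melting temperatures obtained from Boltzmann fits. Samples of 19.5 μl held 2 μM kinase, 100 mM potassium phosphate pH 7.5, 150 mM NaCl, 10% glycerol, 5 × SYPRO Orange and compound in DMSO, and were heated from 25°C to 95°C at 0.05°C/s. Each shift is a triplicate mean relative to the DMSO-only protein sample.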
# 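Also: purified Escherichia coli-expressed rice kinase domain construct.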
row,Compound,thermal shift delta Tm
1,COc1cc(Nc2ncc(F)c(Nc3ccc4c(n3)NC(=O)C(C)(C)O4)n2)cc(OC)c1OC,12.4 °C
2,Cc1ccc(-n2nc(C(C)(C)C)cc2NC(=O)Nc2ccc(OCCN3CCOCC3)c3ccccc23)cc1 [Doramapimod (BIRB 796)],0.95 °C
3,CC#CC(=O)N1CC[C@@H](n2c(=O)n(-c3ccc(Oc4ccccc4)cc3)c3c(N)ncnc32)C1 [ONO-4059 (GS-4059) hydrochloride],0.04 °C
4,O=C(NC[C@H](O)CO)c1ccncc1Nc1ccc(I)cc1F,-0.42 °C
5,CO[C@H]1C[C@@H]2CC[C@@H](C)[C@@](O)(O2)C(=O)C(=O)N2CCCC[C@H]2C(=O)O[C@H]([C@H](C)C[C@@H]2CC[C@@H](O)[C@H](OC)C2)CC(=O)[C@H](C)/C=C(\C)[C@@H](O)[C@@H](OC)C(=O)[C@H](C)C[C@H](C)/C=C/C=C/C=C/1C [Rapamycin (Sirolimus)],1 °C
6,COc1c(C)c(C(=O)c2ccc(N)c(C(=O)O)c2)n2ccccc12,-0.55 °C
7,CC(C)CC(=O)Nc1n[nH]c2c1CN(C(=O)C1CCN(C)CC1)C2(C)C,0.04 °C
8,COc1cc2ncnc(Nc3ccc(O)c(Br)c3)c2cc1OC,7.45 °C
9,CCN(CC)CCCC(C)Nc1nc(C)cc(Nc2ccc3nc(C)cc(N)c3c2)n1 (configuration not stated),0.93 °C
10,Cc1cc(NC(=O)c2cccc(NC(=O)/C=C/CN(C)C)c2)ccc1Nc1nccc(-c2cccnc2)n1,0.95 °C
11,COc1cc2ncnc(Nc3cccc(Cl)c3F)c2cc1OC(=O)N1CCN(C)C[C@H]1C,0.64 °C
12,Cc1ccc(C(=O)Nc2ccc(Oc3cc4cnn(C)c4cc3-c3cn[nH]c3)c(F)c2)c(=O)n1-c1ccc(F)cc1,5.05 °C
13,CC#CC(=O)N1CCC[C@H]1c1nc(-c2ccc(C(=O)Nc3ccccn3)cc2)c2c(N)nccn12 [Acalabrutinib (ACP-196)],0.57 °C
14,Nc1ncccc1-c1nc2ccc(-c3ccccc3)nc2n1-c1ccc(C2(N)CCC2)cc1 [Miransertib (ARQ 092) HCl],1.05 °C
15,Cc1cc(C(C)Nc2ccccc2)c2nc(N3CCOCC3)cc(=O)n2c1 (configuration not stated),0 °C
16,COc1cc2nccc(Oc3ccc(NC(=O)C4(C(=O)Nc5ccc(F)cc5)CC4)cc3)c2cc1OC [Cabozantinib malate (XL184)],0.46 °C
17,COC(=O)N[C@@H](C)CNc1nccc(-c2cn(C(C)C)nc2-c2cc(Cl)cc(NS(C)(=O)=O)c2F)n1 [Encorafenib (LGX818)],1.23 °C
18,COc1ccc(C(=O)Nc2sc3c(c2C(N)=O)CCCC3)cc1OC,2.58 °C
19,CN1C(=O)[C@@H](NC(=O)c2n[nH]c(Cc3ccccc3)n2)COc2ccccc21,0.71 °C

row,Compound,thermal shift delta Tm
1,Nc1nccc(Oc2ccc(NC(=O)c3c[nH]cc(-c4ccc(F)cc4)c3=O)cc2F)c1Cl,8.06 °C
2,COc1cc2c(c(OC)c1OC)-c1c(cc3c(c1OC)OCO3)CC(C)C(C)C2 (configuration not stated) [Schisandrin B (Sch B)],0.07 °C
3,COC(=O)c1ccc2c(c1)NC(=O)/C2=C(\Nc1ccc(N(C)C(=O)CN2CCN(C)CC2)cc1)c1ccccc1 [Nintedanib (BIBF 1120)],0.3 °C
4,O=C(Nc1ccccc1C(=O)NC1CCCCNC1=O)c1cc2ccccc2s1 (configuration not stated),0.18 °C
5,Cc1cc(C)c(/C=C2\C(=O)Nc3ccccc32)[nH]1 [Semaxanib (SU5416)],3.06 °C
6,N#Cc1cccc(-c2c[nH]c3ncnc(N4CCOCC4)c23)c1,3.85 °C
7,Cc1ccc2nc(NCCN)c3ncc(C)n3c2c1,0.86 °C
8,C[C@@H]1CCN(C(=O)CC#N)C[C@@H]1N(C)c1ncnc2[nH]ccc12,0.97 °C and 0.47 °C
9,Cc1nc(NC(=O)N2CCC[C@H]2C(N)=O)sc1-c1ccnc(C(C)(C)C(F)(F)F)c1 [Alpelisib (BYL719)],2.13 °C
10,CNc1nc(Nc2cn(C(C)(C)C#N)nc2C)ncc1C(F)(F)F,0.65 °C
11,O=C(Nc1c[nH]nc1-c1nc2ccc(CN3CCOCC3)cc2[nH]1)NC1CC1,11.9 °C
12,N#Cc1ccc(-c2c(-c3ncn[nH]3)sc(N3CCOCC3)c2C#N)c(F)c1,1.41 °C
13,Oc1cccc(-c2nc(N3CCOCC3)c3oc4ncccc4c3n2)c1,0.49 °C
14,CN(C)C/C=C/C(=O)Nc1ccc(C(=O)Nc2cccc(Nc3ncc(Cl)c(-c4c[nH]c5ccccc45)n3)c2)cc1,10.1 °C
15,CCNC(=O)Nc1ccc(-c2nc(N3CCOC[C@@H]3C)c3c(n2)C(C)(C)S(=O)(=O)C3)cc1,1.4 °C
16,CNC(=O)c1cc(Oc2ccc3nc(N[C@@H]4CCCC[C@H]4O)sc3c2)ccn1,-0.02 °C
17,CN(C)CCOc1ccc(-c2nc(-c3ccncc3)c(-c3ccc4c(c3)CC/C4=N\O)[nH]2)cc1,-0.05 °C
18,Cc1ccc(NC(=O)c2cccc(N(C)C)c2)cc1NC(=O)c1ccc(O)cc1,0.45 °C
